HCMV inh: human cytomegalovirus inhibition; HFF cells, HCMV-luciferase reporter, 72 h; hits give low values; 410,000 tested, 4.5% active; activity change, negative = inhibition, % at 57.5 µM; in the data active = activity change below about -60%; inconclusive = no clear call, values can overlap the other calls; inactive = above about -39%; also: % is scaled to controls: 0 for no effect and ±100 for the full control effect
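Screen run at 2 compound doses on HFFs infected with reporter HCMV, MOI 1 PFU/cell. Luciferase activity from cell lysates at 72 h post infection gave inhibition relative to buffer-only and Salinomycin wells.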
Pf growth 48h: inhibits P. falciparum growth in the first generation, 48 h. 310,000 tested, 5.9% active. AID 504832. P. falciparum luciferase growth in erythrocytes, 48 h. Potency, µM (doses to about 28.7 µM), for the others: at the top dose activity change, negative = inhibition, hits mostly inhibitors; also: potency is read from the fitted curve at half-maximal effect; % is scaled to controls: 0 for no effect and ±100 for the full control effect
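Luminescence readout; reporter = integrated firefly luciferase in P. falciparum. RBC culture at 2% hematocrit, 0.1% parasitemia final, 37 C/5% CO2; decreased signal taken as growth inhibition.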
Shiga toxin inh: blocks Shiga toxin action in Vero cells; Vero cells, Shiga toxin protein synthesis inhibition reporter; inhibition, % at 38.7 µM; 290,000 tested, 9.2% active; in the data active = inhibition mostly above about 28%, no sharp cut-off; inactive = mostly below about 43%; also: 0% is about no effect
HCV inh: inhibitors of hepatitis C virus infection; Potency, µM (top dose mostly 41.8 µM), without a hit: at the top dose activity change, negative = inhibition, hits mostly inhibitors; Huh7.5.1 HCVcc-Cre infection, luciferase reporter, 44 h; AID 651820; 340,000 tested, 3.4% active; also: potency is read from the fitted curve at half-maximal effect; % is scaled to controls: 0 for no effect and ±100 for the full control effect
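Reporter virus HCVcc-Cre (~0.5 moi) infects cells exposed to compound; seeding density 1,000 cells/well with 4 h settling beforehand. Luminescence, 15 sec read, taken 44 h post-infection following a 15 min RT substrate incubation.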
Pf growth 96h: P. falciparum growth inhibition at 96 hour, primary screen for plastid delayed-death inhibitors. P. falciparum luciferase reporter growth, 96 h. Potency, µM (titrated, usually from 28.7 µM), for the others: at the top dose activity change, negative = inhibition, usual class: inhibitors. 320,000 tested, 6.9% active. AID 504834; also: potency is read from the fitted curve at half-maximal effect; % is scaled to controls: 0 for no effect and ±100 for the full control effect
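Plates of compound plus infected erythrocytes (2% hematocrit, 0.05% parasitemia final) incubate 96 hours, 37 C, 5% CO2. Detection reagent added; reduced luminescence from the parasites' luciferase reporter flags inhibition.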
Cycloheximide cs: counter-screen for Shiga toxin inhibitors: cycloheximide protein synthesis inhibition; cell reporter, cycloheximide protein synthesis inhibition counterscreen; max response, %; 300,000 tested, 12% active; in the data active = max response mostly above about 13%, no sharp cut-off; inactive = mostly below about 14%; also: read at 38.3 µM for the half of the compounds with a filed dose; 0% is about no effect
* = called active by the depositor; u = inconclusive; x = not tested or not shown; [ ] = remark or other dose. Sampled rows, rich in hits. Any-hit rate of the full collection: about 21%. Unless noted, calls follow the shape of the dose curve; as a rule, active = well fitted inhibition curve with a large enough effect; inconclusive = small, poorly fitted or top-dose-only effect, or another doubt; inactive = no such curve, though single readings can be large or run the other way.

SMILES	HCMV inh	Pf growth 48h	Shiga toxin inh	HCV inh	Pf growth 96h	Cycloheximide cs
CC(C)[C@H](NC(=O)c1ccccc1)C(=O)OCC(=O)N1CC2(C)CC1CC(C)(C)C2 (stereo partly drawn)	u	-11%	-6	2%	u	-2
C=CCNC(=O)C1CC2Cn3c(nc4cc5ccccc5cc43)C2N1C (stereo not drawn)	20	-6%	38*	8%[8.37 µM]	u	41*
Cc1ccc(NC(=O)Cc2nc(CSc3nnc(-c4ccc5c(c4)OCO5)o3)cs2)cc1	108	212%	98*	u	3.7µM*	16
O=C(CSc1ccc(Cl)cc1)Nc1cc(-c2nc3ncccc3o2)ccc1Cl	20	u	13	13%	4.7µM*	3
Cc1ccc(Cn2ncc3c4sc(C)cc4n(C)c3c2=O)cc1	x	x	-11	x	x	8
Cc1ccc2c(c1)c1c(c(=O)n(Cc3ccccc3)c(=O)n1Cc1cccc(F)c1)n2C	30	x	x	x	x	x
NC(=O)CCC1NC(=S)N(Cc2ccccc2)C1=O (stereo not drawn)	-67*	18%	3	2%	17%	-2
COc1ccccc1N1CCN(C(c2ccc(F)cc2)c2nnnn2C(C)C)CC1 (stereo not drawn)	-28	u	-9	-9%	-16%	-7
Cc1cc(C)n(C(C)CC(=O)Nc2ccc(C)c(F)c2)n1 (stereo not drawn)	-18	x	x	x	x	x
CCOc1ccc(NC(=O)CN(C)C(=O)c2csc3c2CCCC3)cc1OCC	-1	13µM*	x	u	u	x
CCCSc1ccc2nc(NC(=O)OC)[nH]c2c1	-20	111%	141*	-21%	223%	35*
CCOc1ccc(NC(=O)CCC(=O)c2ccc(-c3ccccc3)cc2)cc1	-25	-6%	-15	5%	u	-3
Cc1ccc(OCc2nnc(SCc3ccc(C#N)cc3)n2-c2ccc(C)cc2)cc1	-34	13µM*	-9	u	x	1
CN(C)c1ccnc2sc3c(=O)n(-c4ccccc4)cnc3c12	-23	12%	19	-28%	41%	12*
COc1ccc(-c2cnc(C)o2)cc1S(=O)(=O)Nc1ccc(OC(F)(F)F)cc1	-7	x	x	x	x	x
O=P(O)(O)C(O)(Cc1cccnc1)P(=O)(O)O	x	-5%	x	x	24%	x
Cc1ccc(Cl)cc1NC(=O)CCS(=O)(=O)c1cccc2nonc12	-5	3%	17	5%	36%	-4
CCc1ccc2nc(Nc3ccc(OC)cc3OC)c(C#N)cc2c1	-7	14%	-2	3.5µM*	3%	1
COc1ccc(NC(=O)c2ccc3c(c2)NC(=O)CS3)cc1	7	85%	x	u	40%	x
CC1CCCCC1NC(=O)C1CCC(CNS(=O)(=O)c2ccc3c(c2)C(C)(C)C(=O)N3C)CC1 (stereo not drawn)	68	x	x	x	x	x
Nc1c(C(=O)c2ccccc2)oc2ccc([N+](=O)[O-])cc12	-17	-17%	41*	12%	187%	26*
CCn1c(SCC(=O)c2ccc(F)cc2)nnc1-c1ccoc1C	11	21%	40	-27%	23%	30*
O=C(NCc1ccccc1)c1c(O)c2ccccc2[nH]c1=O	-36	-6%	-8	11%	0%	0
CC1CC(C)CN(CC(=O)Nc2ccc3c(c2)OCCO3)C1 (stereo not drawn)	46	-2%	74*	14%	31%	48*
CCCCN(CCCC)CCNC(=O)c1cn(CC)c2ccc(S(=O)(=O)N3CCCC3)cc2c1=O	-13	-21%	-9	19%	1%	-11
SMILES	HCMV inh	Pf growth 48h	Shiga toxin inh	HCV inh	Pf growth 96h	Cycloheximide cs
O=C(COc1ccccc1)Nc1ccc2[nH]c(=O)[nH]c2c1	-12	23%	-7	12%	23%	-2
O=C1N(Cc2cccnc2)C[C@@H]2C[C@@H](c3ccc(-c4ccccc4)cc3)N3CCC[C@@]123	u	12µM*	5	u	u	-1
O=C(Cc1ccc([N+](=O)[O-])cc1)Nc1ccc2c(c1)OCO2	-5	-12%	20	1%	-43%	-5
CC(C)(C)C1CCC(OC(=O)C[N+]2(C)CCCCC2)CC1 (stereo not drawn)	-62*	12µM*	22	-10%	-1%	1
CC(Sc1nnc(C2CC2)n1N)C(=O)NC1CCCCC1C (stereo not drawn)	5	10%	-8	17%	21%	-2
COc1cc(OC)cc(-c2nnc(SCC(=O)N3CCCc4ccccc43)o2)c1	52	-6%	4	u	x	7
CCCCN(CCCNC(=O)c1cc(Nc2cccc(SC)c2)nc2ccccc12)Cc1ccccc1	-99*	x	-15	x	x	-7
O=C(CNS(=O)(=O)c1ccccc1F)OCC(=O)c1c[nH]c2ccccc12	11	0%	x	2%	34%	x
CCN1CCc2nc3sc(C(=O)c4ccccc4)c(N)c3cc2C1	10	x	x	x	x	x
O=c1cc(-c2ccc(O)c(O)c2)oc2ccc3ccccc3c12	-5	u	x	u	-28%	x
CCCC(=O)OC/C(O)=C(\C#N)c1nc2ccccc2[nH]1	-73*	-6%[5.75 µM]	5	25%	u	-1
COc1ccccc1N1CCN(C(=O)c2c(-c3ccccc3)noc2C)CC1	26	-8%	-19	u	u	-3
COc1ccc2c(c1)nc(SCC(=O)c1cccs1)n2C	9	14%	55	-9%	84%	41*
COc1ccc(-c2c(-c3cc(OC)cc(OC)c3)n(C)c3ccc(-c4ccc5cc[nH]c5c4)cc23)cc1	1	x	x	u	x	x
CCOC(=O)c1[nH]c2ccccc2c1NC(=S)Nc1ccccc1	-7	76%	28	-17%[8.37 µM]	54%	23*
CC(=O)NCC1CCCN(C(=O)c2ccc(OC3CCN(Cc4ccccn4)CC3)cc2)C1 (stereo not drawn)	-28	10%	11	12%	u	-3
O=C(NCCN1CCCCC1)c1ccc(F)cc1Cl	81	26%	27	20%	-6%	12*
CC[n+]1c(/C=C/c2c[nH]c3ccccc23)ccc2cc(C)ccc21	-99*	u	-5	4.5µM*	11%	0
Cc1ccc(OCCC(=O)OCC(=O)Nc2ccc(C)c(S(=O)(=O)N3CCOCC3)c2)cc1	-17	x	x	-3%	x	x
O=C(Nc1ccccc1)Nc1nc(-c2ccc(F)c(F)c2)cs1	x	12µM*	6	-23%	13µM*	6
O=C(Cn1c(=O)c2cccn2c2ccc(F)cc21)N1CCN(c2ccccc2F)CC1	20	x	x	x	x	x
CCN(CC)S(=O)(=O)c1ccc(S(=O)(=O)N(Cc2ccccn2)Cc2ccco2)cc1	-23	u	8	10µM*	x	3
O=C(Cc1ccc(Cl)cc1)Nc1ccc(N2CCN(C(=O)c3ccco3)CC2)cc1	-16	u	-13	-7%	x	-4
COc1ccc(-c2nc3c4ccccc4ccn3c2CC2CCCCC2)cc1OC	31	x	x	x	x	x

High-throughput results from PubChem BioAssay.
